Laboratory results published in the supplement of paper PMC9262897, “Low-cost anti-mycobacterial drug discovery using engineered E. coli” (Nature Communications, 2022).
Counter-ions that a name gives are not always drawn. ± gives the standard deviation of the averaged measurements.

Legend:
Experiment in all cases: growth (OD600 after 10 h); higher = more growth (less inhibition)
[1] = system: E. coli TESEC Alr+ wild-type control; conditions: compound 0.1 mM; raw OD600 reference: median of DMSO wells 0.241, cell-free background 0.041
Experimental: (§1)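 TESEC Mtb Alr E. coli, or the Alr+ wild-type control, in 384-well plates with Prestwick library compounds at 0.1 mM and 1% DMSO, across arabinose induction levels of 1E3 to 1E7 nM. Growth is read as OD600 after 10 h at 37 °C in triplicate biological replicates.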

E. coli TESEC Mtb Alr [2] = conditions: compound 0.1 mM
Experimental: as §1

E. coli TESEC Mtb Asd = conditions: compound 0.1 mM
Experimental: (§2)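 TESEC E. coli strains in which the native enzyme is deleted and replaced by arabinose-inducible Mtb Asd, DapB, CysH or TrpD, each grown in its selective medium. Strains were screened against the Prestwick library at 0.1 mM and 1% DMSO in 384-well format at low and high arabinose induction. Growth is read as OD600 after 10 h in triplicate.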

E. coli TESEC Mtb DapB = conditions: compound 0.1 mM
Experimental: as §2

[3] = system: E. coli TESEC Alr+ wild-type control; conditions: compound 0.1 mM; raw OD600 reference: median of DMSO wells 0.49, cell-free background 0.052
Experimental: (§3)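 TESEC Mtb Alr E. coli (ΔaraC ΔtolC ΔentC Δalr ΔdadX, arabinose-inducible Mtb Alr) or the Alr+ wild-type control strain, grown in defined M9-fructose medium without D-alanine in 96-well plates with Prestwick library compounds at 0.1 mM and 1% DMSO. Low Alr induction is 0.1 µM arabinose and high induction is 10 mM arabinose.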

E. coli TESEC Mtb Alr [4] = conditions: compound 0.1 mM; remark: listed apart in the source
Experimental: as §3

[5] = arabinose 1000 nM, raw OD600 reference: median of DMSO wells 0.294, cell-free background 0.041
[6] = arabinose 10000 nM, raw OD600 reference: median of DMSO wells 0.264, cell-free background 0.041
[7] = arabinose 100000 nM, raw OD600 reference: median of DMSO wells 0.201, cell-free background 0.041
[8] = arabinose 1000000 nM, raw OD600 reference: median of DMSO wells 0.193, cell-free background 0.041
[9] = arabinose 10000000 nM, raw OD600 reference: median of DMSO wells 0.146, cell-free background 0.041
[10] = arabinose induction (level): High, raw OD600 reference: median of DMSO wells 0.331, cell-free background 0.041
[11] = arabinose induction (level): Low, raw OD600 reference: median of DMSO wells 0.417, cell-free background 0.041
[12] = arabinose induction (level): High, raw OD600 reference: median of DMSO wells […], cell-free background 0.041
[13] = arabinose induction (level): Low, raw OD600 reference: median of DMSO wells 0.227, cell-free background 0.041
[14] = arabinose 100 nM, raw OD600 reference: median of DMSO wells 0.413, cell-free background 0.052
[15] = arabinose 10000000 nM, raw OD600 reference: median of DMSO wells […], cell-free background 0.052

| Compound | growth [1] | growth (E. coli TESEC Mtb Alr [2]; [5]) | growth (E. coli TESEC Mtb Alr [2]; [6]) | growth (E. coli TESEC Mtb Alr [2]; [7]) | growth (E. coli TESEC Mtb Alr [2]; [8]) | growth (E. coli TESEC Mtb Alr [2]; [9]) | growth (E. coli TESEC Mtb Asd; [10]) | growth (E. coli TESEC Mtb Asd; [11]) | growth (E. coli TESEC Mtb DapB; [12]) | growth (E. coli TESEC Mtb DapB; [13]) | growth [3] | growth (E. coli TESEC Mtb Alr [4]; [14]) | growth (E. coli TESEC Mtb Alr [4]; [15]) |
| --- | --- | --- | --- | --- | --- | --- | --- | --- | --- | --- | --- | --- | --- |
| NC(=O)C(c1ccccc1)(c1ccccc1)[C@@H]1CCN(CCc2ccc3c(c2)CCO3)C1 [Darifenacin hydrobromide] | 0.163 ± 0.011 | 0.216 ± 0.0036 | 0.292 ± 0.0043 | 0.16 ± 0.02 | 0.0999 ± 0.0027 | 0.146 ± 0.011 | 0.156 ± 0.033 | 0.276 ± 0.01 | 0.186 ± 0.0081 | 0.205 ± 0.015 | 0.403 ± 0.013 | 0.411 ± 0.0056 | 0.272 ± 0.016 |
| CC(CN1c2ccccc2Sc2ccccc21)N(C)C (configuration not stated) [Promethazine hydrochloride] | 0.197 ± 0.0039 | 0.215 ± 0.013 | 0.2742 ± 0.0025 | 0.197 ± 0.018 | 0.13 ± 0.0016 | 0.157 ± 0.004 | 0.139 ± 0.0045 | 0.254 ± 0.021 | 0.221 ± 0.016 | 0.245 ± 0.012 | 0.456 ± 0.026 | 0.409 ± 0.014 | 0.334 ± 0.0051 |
| O=C1CN2Cc3c(ccc(Cl)c3Cl)N=C2N1 [Anagrelide] | 0.216 ± 0.0042 | 0.2815 ± 0.0021 | 0.281 ± 0.0097 | 0.191 ± 0.0049 | 0.209 ± 0.011 | 0.142 ± 0.005 | 0.27 ± 0.06 | 0.423 ± 0.043 | 0.198 ± 0.011 | 0.232 ± 0.024 | 0.536 ± 0.019 | 0.413 ± 0.011 | 0.368 ± 0.065 |
| CCN[C@H]1C[C@H](C)S(=O)(=O)c2sc(S(N)(=O)=O)cc21 [Dorzolamide hydrochloride] | 0.24 ± 0.0034 | 0.296 ± 0.003 | 0.293 ± 0.013 | 0.211 ± 0.038 | 0.187 ± 0.0042 | 0.15 ± 0.0023 | 0.216 ± 0.014 | 0.355 ± 0.06 | 0.199 ± 0.016 | 0.253 ± 0.023 | 0.47 ± 0.0087 | 0.4329 ± 0.0026 | 0.337 ± 0.019 |
| NS(=O)(=O)c1cc2c(cc1Cl)NC(CC1CCCC1)NS2(=O)=O (configuration not stated) [Cyclopenthiazide] | 0.236 ± 0.0074 | 0.278 ± 0.0078 | 0.2543 ± 0.0017 | 0.273 ± 0.013 | 0.191 ± 0.0034 | 0.143 ± 0.0052 | 0.377 ± 0.063 | 0.314 ± 0.053 | 0.212 ± 0.0077 | 0.214 ± 0.0079 | 0.513 ± 0.035 | 0.375 ± 0.011 | 0.356 ± 0.0061 |
| CCCCc1oc2ccccc2c1C(=O)c1cc(I)c(OCCN(CC)CC)c(I)c1 [Amiodarone hydrochloride] | 0.263 ± 0.01 | 0.325 ± 0.0083 | 0.324 ± 0.0065 | 0.193 ± 0.0069 | 0.177 ± 0.0065 | 0.153 ± 0.0059 | 0.284 ± 0.017 | 0.338 ± 0.033 | 0.185 ± 0.0075 | 0.227 ± 0.0068 | 0.58 ± 0.025 | 0.424 ± 0.057 | 0.316 ± 0.044 |
| O=C(Nc1ccc([N+](=O)[O-])cc1Cl)c1cc(Cl)ccc1O [Niclosamide] | 0.0431 ± 0.00067 | 0.0406 ± 0.001 | 0.0492 ± 0.0021 | 0.0408 ± 0.0001 | 0.03973 ± 0.00035 | 0.0404 ± 0.00042 | 0.0715 ± 0.017 | 0.225 ± 0.037 | 0.174 ± 0.012 | 0.193 ± 0.043 | 0.053 ± 0.003 | 0.0618 ± 0.0064 | 0.0616 ± 0.00076 |
| N=C(N)NCc1cccc(I)c1 [Iobenguane sulfate] | 0.231 ± 0.005 | 0.289 ± 0.0045 | 0.267 ± 0.0098 | 0.238 ± 0.029 | 0.202 ± 0.012 | 0.149 ± 0.011 | 0.29 ± 0.018 | 0.425 ± 0.056 | 0.188 ± 0.0051 | 0.265 ± 0.04 | 0.488 ± 0.019 | 0.409 ± 0.016 | 0.384 ± 0.013 |
| C[C@@H]1CN(c2c(F)c(N)c3c(=O)c(C(=O)O)cn(C4CC4)c3c2F)C[C@H](C)N1 [Sparfloxacin] | 0.0414 ± 0.0019 | 0.0409 ± 0.0011 | 0.0398 ± 0.0002 | 0.0433 ± 0.0046 | 0.04 ± 0.00078 | 0.04067 ± 0.00038 | 0.04863 ± 0.0004 | 0.0462 ± 0.0031 | 0.0488 ± 0.00061 | 0.04823 ± 0.00038 | 0.0553 ± 0.0029 | 0.0536 ± 0.0018 | 0.051 ± 0.00046 |
| CCCCCCCCCCCCCCCC[N+](C)(C)CCN(Cc1ccc(OC)cc1)c1ncccn1 [Thonzonium bromide] | 0.0453 ± 0.0014 | 0.08477 ± 0.00045 | 0.0958 ± 0.0043 | 0.0909 ± 0.0047 | 0.0447 ± 0.003 | 0.0932 ± 0.0021 | 0.0571 ± 0.0024 | 0.059 ± 0.0013 | 0.05637 ± 0.00046 | 0.0589 ± 0.002 | 0.0464 ± 0.00035 | 0.226 ± 0.15 | 0.112 ± 0.01 |
| Cc1ccccc1N1C(=O)c2cc(S(N)(=O)=O)c(Cl)cc2NC1C (configuration not stated) [Metolazone] | 0.214 ± 0.0042 | 0.226 ± 0.031 | 0.258 ± 0.0029 | 0.214 ± 0.0094 | 0.136 ± 0.004 | 0.1376 ± 0.00093 | 0.386 ± 0.049 | 0.422 ± 0.091 | 0.199 ± 0.038 | 0.254 ± 0.087 | 0.481 ± 0.062 | 0.4 ± 0.018 | 0.292 ± 0.011 |
| CCN(CC)CCOC(=O)C(c1ccccc1)C1CCCCC1 (configuration not stated) [Drofenine hydrochloride] | 0.149 ± 0.0031 | 0.203 ± 0.017 | 0.218 ± 0.0035 | 0.16 ± 0.0022 | 0.0678 ± 0.00092 | 0.1432 ± 0.00046 | 0.119 ± 0.0039 | 0.271 ± 0.017 | 0.156 ± 0.0038 | 0.179 ± 0.014 | 0.428 ± 0.026 | 0.407 ± 0.019 | 0.168 ± 0.058 |
| CC(CCc1ccc(O)cc1)NCCc1ccc(O)c(O)c1 (configuration not stated) [Dobutamine hydrochloride] | 0.116 ± 0.0039 | 0.227 ± 0.021 | 0.174 ± 0.0051 | 0.198 ± 0.0044 | 0.116 ± 0.0039 | 0.115 ± 0.0067 | 0.176 ± 0.006 | 0.165 ± 0.029 | 0.19 ± 0.02 | 0.167 ± 0.02 | 0.539 ± 0.008 | 0.409 ± 0.0099 | 0.343 ± 0.018 |
| CC(C)NCC(O)c1ccc(NS(C)(=O)=O)cc1 (configuration not stated) [Sotalol hydrochloride] | 0.163 ± 0.0095 | 0.206 ± 0.0064 | 0.254 ± 0.0096 | 0.173 ± 0.025 | 0.138 ± 0.0027 | 0.142 ± 0.0089 | 0.242 ± 0.084 | 0.377 ± 0.056 | 0.181 ± 0.016 | 0.221 ± 0.016 | 0.433 ± 0.0053 | 0.402 ± 0.012 | 0.359 ± 0.025 |
